Laboratory results from PubChem BioAssay (Tox21).
Several values for one entry are separate records, joined by “and”; a condition that tells them apart may be missing. Equal entries are not always repeated. Results filed as inconclusive are left out. Where a call stands in place of a potency, no number is given. Some structures have more than one record in an assay (separate samples or runs), and their calls can disagree. Activity calls are given as the source filed them. The call rests on the fitted dose curve.

test: qHTS assay to identify small molecule agonists of the endoplasmic reticulum stress response signaling pathway - cell viability counter screen (AID 1159517); settings: ESRE-bla HeLa viability, CellTiter-Glo luminescence, 5 h; series mostly up to 61 µM; activity change, negative = cytotoxicity: at the top concentration; further: nearly all actives have a fitted effect of over 50% in size
Description: U.S. Tox21 Program National Center for Advancing Translational Sciences [NCATS] NIH Chemical Genomics Center [NCGC] U.S. Environmental Protection Agency [EPA] National Institutes of Environmental Health Sciences [NIEHS] National Toxicology Program [NTP] U.S. Food and Drug Administration [FDA] Tox21 Assay Overview: Endoplasmic Reticulum (ER) plays an important role in cellular signaling, protein folding/maturation, stress response, lipid biosynthesis, calcium storage and release etc. Under stress conditions, proteins in ER misfold or unfold, and leading to the expression of ER stress responsive genes. ER stress has been associated with a variety of pathophysiological conditions such as cancer, inflammation, neurodegenerative diseases, diabetes, ischemic heart disease etc. To identify the compounds that induce ER stress response, an ER stress reporter cell line, CellSensor ESRE-bla HeLa (Life Technologies, Carlsbad, CA) containing a beta-lactamase reporter gene under control of the Endoplasmic reticulum Stress Response Element (ESRE) was used to screen Tox21 10K compound library. The cytotoxicity of the Tox21 compound library against the ESRE-bla HeLa cell line was tested in parallel by measuring cell viability using the CellTiter-Glo assay in the same wells.
Tox21 Assay Protocol Summary: ESRE-bla HeLa cells were dispensed at 1,500 cells/6 uL of assay medium per well into black wall/clear-bottom 1536-well plates using a Multidrop Combi (ThermoFisher Scientific, Waltham, MA) dispenser. After the assay plates were incubated at 37 C and 5% CO2 for an overnight, 23 nL of compounds dissolved in DMSO, positive controls or DMSO only was transferred to the assay plate by a Pintool station (Kalypsys, San Diego, CA). The assay plates were incubated at 37 C and 5% CO2 for 5 hr. One uL of LiveBLAzer B/G FRET substrate (Life Technologies) was added using a FRD (Flying Reagent Dispenser, Aurora Discovery, San Diego, CA) and the plates were incubated at room temperature for 2 hr. Fluorescence intensity (405 nm excitation, 460 nm and 530 nm emissions) was measured using an Envision plate reader (PerkinElmer, Shelton, CT). For cytotoxicity, 4 ul/well of CellTiter-Glo reagent was added into the assay plates using an FRD. After 30 min incubation at room temperature, the luminescence intensity was measured using a ViewLux plate reader (PerkinElmer).
Potency means the concentration at half of the fitted maximal effect.

Row | SMILES | Potency | activity change, negative = cytotoxicity
1 | Cl | inactive | 
2 | O=S(=O)(O)C(F)(F)C(F)(F)C(F)(F)C(F)(F)C(F)(F)C(F)(F)C(F)(F)C(F)(F)F | inactive | 
3 | Nc1ccc2ccccc2c1 | inactive | 
4 | CCCCCCCCCc1ccc(O)cc1 | inactive | 
5 | CC(C)COC(=O)c1ccccc1C(=O)OCC(C)C | inactive | 
6 | CCNCC | inactive | 
7 | CC1CC(=O)O1 (stereo not given) | inactive | 
8 | CS(=O)(=O)NC(=O)c1cc(Oc2ccc(C(F)(F)F)cc2Cl)ccc1[N+](=O)[O-] | inactive | 
9 | CCOP(=S)(OCC)SCn1c(=O)oc2cc(Cl)ccc21 | inactive | 
10 | O=NN(c1ccccc1)c1ccccc1 | inactive | 
11 | CN(C)P(=O)(N(C)C)N(C)C | inactive | 
12 | c1ccc(C2CO2)cc1 (stereo not given) | inactive | 
13 | C[C@]12CC[C@H]3[C@@H](CCC4=CC(=O)CC[C@@H]43)[C@@H]1CC[C@@H]2O | inactive | 
14 | O=C1Nc2ccc(Cl)cc2C(c2ccccc2)=NC1O (stereo not given) | inactive | 
15 | Oc1ccc(Cl)cc1Cc1ccccc1 | 49 µM (active) and inactive | 
16 | Clc1ccc(C(Cl)(Cl)Cl)cc1 | inactive | 
17 | CC(C)(c1ccccc1)c1ccc(O)c(C(C)(C)c2ccccc2)c1 | 27.3 µM (active) and 27.5 µM (active) | 
18 | COc1ccc(O)c(C(C)(C)C)c1 | inactive | 
19 | Cc1ccc(N=CN(C)C=Nc2ccc(C)cc2C)c(C)c1 |  | 7.22% (inactive)
20 | CCOP(=O)(O)OCC (tested in a mixture with another compound) | inactive and 24.3 µM (active) | 

Row | SMILES | Potency | activity change, negative = cytotoxicity
21 | C[N+](C)(C)C |  | 11.4% [at 78.8 µM] (inactive)
22 | O=P(OCCCl)(OCCCl)OCCCl | inactive | 
23 | OC(c1ccc(Cl)cc1)(c1cncnc1)c1ccccc1Cl (stereo not given) | inactive | 
24 | COP(=O)(NC(C)=O)SC (stereo not given) | inactive | 
25 | CNC(=O)CSP(=S)(OC)OC | inactive | 
26 | ClC(Cl)(Cl)Br | inactive | 
27 | CC1=C(C(=O)Nc2ccccc2)SCCO1 | inactive | 
28 | Cc1cccc(N=Nc2ccc(N(C)C)cc2)c1 | inactive | 
29 | Clc1cccc(Cl)c1 | inactive | 
30 | C[N+](C)(C)CC(=O)O | inactive | 
31 | Nc1ccc([N+](=O)[O-])cc1N |  | -2.68% (inactive)
32 | CC[n+]1c(-c2ccccc2)c2cc(N)ccc2c2ccc(N)cc21 | inactive | 
33 | Brc1ccc(Br)cc1 | inactive | 
34 | Clc1ccccc1-c1nnc(-c2ccccc2Cl)nn1 | inactive | 
35 | O=[N+]([O-])/N=C1\NCCN1Cc1ccc(Cl)nc1 | inactive | 
36 | C[N+](C)(C)CC(=O)[O-] | inactive | 
37 | CCCCSP(=O)(SCCCC)SCCCC | inactive | 
38 | C=CC(Cl)CCl (stereo not given) | inactive | 
39 | Oc1ccc(Cl)cc1Cl | inactive | 
40 | CCC[CH2][Sn]([Cl])([Cl])[CH2]CCC | 125 nM (active) and 38.9 nM (active) | 
